In publication PMC4336329 (PLoS ONE, 2015):
The whole screen tested about 310,000 compounds, of which about 14,000 (4.5%) showed an effect of 50% or more. The effect is printed as a negative number. This is one part of a sample in which strong results are shown more often than they occur.

The molecules below were run against human ether-à-go-go-related gene (hERG) potassium channel (human, UniProt Q12809) (assay: primary screen, population patch clamp on CHO cells stably expressing hERG; higher = less effect of the substance).
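Also: peak tail current of the secondary pulse compared with the same well before compound.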

Sequence of human ether-à-go-go-related gene (hERG) potassium channel (Q12809 whole entry, looked up): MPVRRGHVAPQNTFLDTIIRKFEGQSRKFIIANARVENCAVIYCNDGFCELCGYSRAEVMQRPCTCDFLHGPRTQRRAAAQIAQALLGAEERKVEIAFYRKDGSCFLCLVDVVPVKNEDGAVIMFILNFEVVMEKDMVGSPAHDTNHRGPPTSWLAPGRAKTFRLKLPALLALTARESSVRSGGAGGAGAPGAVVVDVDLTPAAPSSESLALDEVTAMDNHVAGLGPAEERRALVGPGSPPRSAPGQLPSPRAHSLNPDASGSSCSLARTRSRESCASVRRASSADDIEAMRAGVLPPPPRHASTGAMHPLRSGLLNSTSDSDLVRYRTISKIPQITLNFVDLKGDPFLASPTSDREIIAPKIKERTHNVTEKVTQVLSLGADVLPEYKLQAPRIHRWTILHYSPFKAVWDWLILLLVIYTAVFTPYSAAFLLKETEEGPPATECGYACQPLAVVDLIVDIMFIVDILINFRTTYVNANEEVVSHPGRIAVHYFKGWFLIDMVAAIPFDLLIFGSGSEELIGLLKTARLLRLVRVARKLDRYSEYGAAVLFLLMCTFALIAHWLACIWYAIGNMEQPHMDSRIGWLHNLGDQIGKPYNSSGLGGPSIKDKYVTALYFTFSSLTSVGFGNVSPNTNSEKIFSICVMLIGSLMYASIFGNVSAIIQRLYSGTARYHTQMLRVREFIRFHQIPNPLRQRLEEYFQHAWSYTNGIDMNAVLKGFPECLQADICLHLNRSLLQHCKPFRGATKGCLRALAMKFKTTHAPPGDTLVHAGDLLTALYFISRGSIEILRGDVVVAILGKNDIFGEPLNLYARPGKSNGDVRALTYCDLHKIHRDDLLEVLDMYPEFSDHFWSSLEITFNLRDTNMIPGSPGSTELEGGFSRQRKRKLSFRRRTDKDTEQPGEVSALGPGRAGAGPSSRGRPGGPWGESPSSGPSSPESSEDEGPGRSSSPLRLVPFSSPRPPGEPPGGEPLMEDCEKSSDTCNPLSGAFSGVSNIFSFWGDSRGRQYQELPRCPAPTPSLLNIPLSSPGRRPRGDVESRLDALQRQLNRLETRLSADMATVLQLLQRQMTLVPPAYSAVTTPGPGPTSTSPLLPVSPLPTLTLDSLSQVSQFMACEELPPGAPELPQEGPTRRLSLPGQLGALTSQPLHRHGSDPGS

| Compound | hERG current change (%, negative = inhibition) at 10uM [%] |
| --- | --- |
| CCCCNC(=O)c1ccc2c(c1)N(CC)C(=O)CS2 | -2.74 |
| Cc1nc(CNC(=O)CC2C(=O)NCCN2Cc2ccc(F)cc2)cs1 (stereo not drawn) | 11.9 |
| CCC(CC)NC(=O)c1cc2c(C)nn(Cc3ccccc3Cl)c2s1 | 10.9 |
| CCOCC(=O)Nc1c(C(=O)OCC)oc2ccccc12 | -11.1 |
| COc1ccc2c(c1OC)C(=O)N(c1nc(SC)n[nH]1)C2=O | 18.3 |
| O=C(COc1ncnc2sccc12)Nc1cccc(S(=O)(=O)N2CCOCC2)c1 | -2.77 |
| Cl.Fc1ccc2c(c1)nnn2C1CCN(Cc2nnnn2C2CCCCC2)CC1 | -38.1 |
| COc1ccccc1OCC(=O)N1CCCC(N2CCN(c3ccc(F)cc3)CC2)C1 (stereo not drawn) | -52.9 |
| COc1ccnc(CN(C)C(=O)C2CCC(=O)N(CCN(C)C)C2)c1 (stereo not drawn) | 17.5 |
| CC1=CC(C)C2COC(c3ccc[n+](C)c3)C1C2C.[I-] (stereo not drawn) | 14.3 |
| COc1ccc(C(=O)C2CCCN(Cc3ccc4c(c3)OCCO4)C2)cc1F (stereo not drawn) | -74.7 |
| CC(=O)C12CCCCC1CC1C3CC(C)C4(O)CC(=O)CCC4(C)C3CCC12C (stereo not drawn) | 21.8 |
| Cc1ccccc1-n1c(Cn2c(=O)sc3ccccc32)nnc1SCC(=O)NCC1CCCO1 (stereo not drawn) | -2.85 |
| O=C(Nc1cccc(Cl)c1)Nc1nnc(-c2ccccc2)o1 | 3.18 |
| COc1ccccc1NC(=S)N(Cc1ccc(C)cc1)Cc1ccccn1 | -39.1 |
| Cc1cccc(NC(=O)CCS(=O)(=O)c2cccc3nonc23)c1C | 7.7 |
| CC1(C)CC(=O)C2=C(C1)NC(=O)NC2c1ccc(Cl)cc1 (stereo not drawn) | 17.3 |
| Cc1c(NS(=O)(=O)c2ccc(Cl)c(C(=O)OC(C)C(=O)NCc3ccco3)c2)c(=O)n(-c2ccccc2)n1C (stereo not drawn) | -77.5 |
| Cc1onc(-c2ccccc2Cl)c1C(=O)Nc1ccc(OCC(=O)N2CCOCC2)cc1 | -3.95 |
| O=C(NCCN1CCOCC1)c1cc2c(=O)n3ccccc3nc2n1Cc1ccccc1 | -5.9 |
| c1ccc(-c2cn(C[C@H]3CC[C@@H]([C@@H]4CC[C@H](Cn5cc(-c6ccccc6)nn5)O4)O3)nn2)cc1 | -23.8 |

| Compound | hERG current change (%, negative = inhibition) at 10uM [%] |
| --- | --- |
| O=C(NCc1ccco1)c1cc2cc3ccc(Cl)cc3nc2o1 | 4.32 |
| O=C1CCC(CCC(=O)N2CCCC(C(=O)c3ccc4c5c(cccc35)CC4)C2)=NN1 (stereo not drawn) | -54.4 |
| O=C(O)/C=C/C(=O)Nc1ccc(OC(F)(F)F)cc1Br | 15.7 |
| CCCS(=O)(=O)N1CCCC(C(=O)NC(C)c2ccc3c(c2)OCCO3)C1 (stereo not drawn) | 9.55 |
| CCOC(=O)COc1ccc(S(=O)(=O)NCc2ccco2)cc1 | -1.53 |
| OC(C#CCCN1CCCCC1)(c1ccccc1)c1ccccc1 | -53.8 |
| COc1cccc(C(=O)C2CCCN(C(=O)c3ccccn3)C2)c1 (stereo not drawn) | 3.77 |
| c1ccc(-n2nnc3ccccc32)nc1 | 3.7 |
| CN(CC(=O)Nc1ccc(Cl)cc1)S(=O)(=O)c1ccc2c(c1)n(C)c(=O)c(=O)n2C | 16.3 |
| COc1ccc(S(=O)(=O)NCc2ccccn2)cc1NC(=O)c1ccc(Cl)cc1 | -68.8 |
| COc1ccc(C(CC(=O)N2CCCC2)c2c(OC)cc(OC)c3c(-c4ccccc4)cc(=O)oc23)cc1 (stereo not drawn) | -5.46 |
| O=C(NC1CCCC1)C(c1ccncc1)N(Cc1ccccc1)C(=O)c1ccc(-c2ccccc2)[nH]1 (stereo not drawn) | -4.27 |
| C=CCSc1nc(N)c(C#N)c(-c2ccc(C)cc2)c1C#N | 4.13 |
| Cc1ccc(-c2c(C(=O)NCc3ccccc3)oc(=O)c3ccccc23)cc1 | 1.98 |
| C/C(=N/NC(=O)CNC(=O)C1COc2ccccc2O1)c1ccc2c(c1)OCCO2 (stereo not drawn) | -1.69 |
| CCCC(C)NC(=O)c1nc(-c2ccccc2)n(-c2ccccc2)n1 (stereo not drawn) | -55.7 |
| CN(C)S(=O)(=O)c1ccc(C(=O)Nc2cc(S(=O)(=O)Nc3ccccc3Cl)ccc2N2CCCCC2)cc1 | 25.5 |
| COc1ccc(-c2[nH]ncc2CNCCc2ncccc2C)cc1F | -41.7 |
| CC(C)c1ccc(NC(=O)N2CCCC2C(=O)Nc2ccc(-n3cnnn3)cc2)cc1 (stereo not drawn) | -61.8 |
| Cc1ccc(S(=O)(=O)N(C)c2ccc(C(=O)N3CCN(Cc4ccc5c(c4)OCO5)CC3)cc2)cc1 | -44.1 |
| COc1ccc(CNC(=O)C2C3C=CC4(CN(Cc5cccnc5)C(=O)C24)O3)cc1 (stereo not drawn) | -16.2 |

| Compound | hERG current change (%, negative = inhibition) at 10uM [%] |
| --- | --- |
| CSCCC(NC(=O)COc1ccccc1)C(=O)N1CCN(c2ccccc2)CC1 (stereo not drawn) | -51.9 |
| COc1ccc(C(=O)NC2CCN(C(=S)Nc3ccccc3)CC2)cc1 | 12.7 |
| COc1ccc(N2CCN(C(=O)c3ccc(-n4nc(C)cc4C)cc3)CC2)cc1 | -19.4 |
| CCOc1ccc(N2C(=O)CC(N(O)c3ccccc3)C2=O)cc1 (stereo not drawn) | 2.96 |
| CN(C)c1cccc(C(=O)OC(C(=O)Nc2ccc(Cl)cc2C(F)(F)F)c2ccccc2)c1 (stereo not drawn) | -3.78 |
| O=C(COc1ccc(Cl)cc1Cl)Nc1ccc(CN2CCOCC2)cc1 | 15.4 |
| COc1ccc(-c2nn(C)c3sc(C(=O)NCCN(C)C)cc23)cc1OC | 15.4 |
| CCc1cccc(C)c1NC(=S)N(CCCN1CCN(C)CC1)Cc1cccs1 | -30.9 |
| CC1(C)CC(CC(=O)Nc2ccccc2[N+](=O)[O-])C(=O)O1 (stereo not drawn) | -1.77 |
| Cc1cc(Cn2ccnc2)c(C)c([N+](=O)[O-])c1Cn1ccnc1 | -7.19 |
| CC1CCN(CCCn2c(=S)[nH]c3ccccc3c2=O)CC1 | -56.9 |
| CSc1ccccc1C(=O)C1CCCN(Cc2ccncc2)C1 (stereo not drawn) | -41.7 |
| CCCCn1c(O)c(C(CC)=NCCCN(C)C)c(=O)[nH]c1=O | -29.2 |
| COc1ccc(CNC(=O)C2CCN(c3nccs3)CC2)cc1 | -31.8 |
| Cc1ccc2nc3c(cc(C#N)c(=O)n3-c3nccs3)c(=O)n2c1 | 2.51 |
| O=C(Cc1csc(NC(=O)c2ccccc2)n1)NO | 8.93 |
| O=C(CCC(=O)N1CCOCC1)NCc1cccc(C(F)(F)F)c1 | -0.171 |
| CCOC(=O)C1CCN(C(=O)CNC(=O)c2nn(-c3ccc(OC)c(Cl)c3)c(=O)c3ccccc23)CC1 | -55 |
| NC(=O)c1nn(-c2ccccc2)nc1N | 0.947 |
| CCCCc1ccc(NC(=O)NCc2cccnc2)cc1 | -41.4 |
| COc1ccc(NC(=O)c2ccccc2NC(=O)CN2CCCCCC2)cc1 | 8.82 |

| Compound | hERG current change (%, negative = inhibition) at 10uM [%] |
| --- | --- |
| O=C(N/N=C/c1ccco1)c1cc(C2CC2)nc2ccccc12 | 4.56 |
| CC(C)COc1ccc(/C(=N/O)c2ccccc2)cc1 | 11 |
| CC1CCN(C(=S)c2ccc(O)cc2)CC1 | -14.1 |
| NC(=S)N/N=C/c1cn(-c2ccccc2)nc1-c1cccnc1 | 11.8 |
| COc1cc2c(cc1OC)CN(c1ccc([N+](=O)[O-])cc1C#N)CC2 | -50 |
| COc1ccc(CN(C)CC(=O)Nc2ccccc2C(=O)NC2CC2)cc1OC | -21.7 |
| CCOC(=O)CN1C(=O)N[C@@H](c2cccc(C(F)(F)F)c2)C(C(C)=O)=C1C | 11.8 |
| CCN(CC#CCC(O)(c1ccccc1)C1CCCC1)C(C)C.Cl (stereo not drawn) | -18.9 |
| N#CCCn1cc(C(=O)Nc2ccc(F)cc2)c(-c2ccc([N+](=O)[O-])cc2)n1 | -57.1 |
| Cc1ccc(S(=O)(=O)NNC(=O)C2CCN(Cc3ccccc3)CC2)cc1 | -15.4 |
| CCCCN(C)CCNC(=O)CN1C(=O)CSc2ccc(S(=O)(=O)N3CCCCC3)cc21 | -50.6 |
| CCOc1ccc(OCC(=O)OCC(=O)N2CCN(C(=O)c3ccco3)CC2)cc1 | -21.9 |
| COc1ccc(-c2nnc3sc(-c4ccccn4)nn23)cc1 | -13.2 |
| Cc1cccc(NC(=O)C2(C)CC3c4ccccc4C2c2ccccc23)c1 (stereo not drawn) | 9.5 |
| OC(COc1ccc2ccccc2c1)CN1CCCC1 (stereo not drawn) | -19.1 |
| Cn1c(CCNC(=O)C(C)(C)C)nc2ccccc21 | 16.4 |
| CC(C)OCC1CC(CC(=O)Nc2ccc([N+](=O)[O-])cc2)C(=O)O1 (stereo not drawn) | -34.1 |
| Cc1cccc(C)c1NC(=S)N(CCN(C)C)C(C)c1cccnc1 (stereo not drawn) | -9.34 |
| CC(C)C(C(=O)Nc1ccc(S(=O)(=O)N2CCOCC2)cc1)N1C(=O)c2ccccc2C1=O (stereo not drawn) | -16.2 |
| O=C(Nc1ccc(Cl)c(S(=O)(=O)N2CCOCC2)c1)[C@@H]1CCCN1C(=O)c1cccs1 | -57.6 |
| CCN(c1ccccc1)S(=O)(=O)c1ccc(Cl)c(NC(=O)CN2CCN(C)CC2)c1 | -59.2 |
